Source: PubChem BioAssay AID651813 (National Center for Advancing Translational Sciences (NCATS), 2012)
In all, about 2,100 compounds went through this assay and about 1,100 (52%) were called active. Roughly 27% stayed inconclusive and do not appear here. So high a share suggests a set chosen from earlier hits. This is one part of the list. A number with no mark means an inactive call. Calls follow the shape of the dose curve; as a rule, active = well fitted inhibition curve with a large enough effect; inconclusive = small, poorly fitted or top-dose-only effect; inactive = no such curve, though single readings can be large or run the other way.

The compounds below were run against DNA dC->dU-editing enzyme APOBEC-3G (Homo sapiens) (UniProt Q9HC16) (assay: qHTS for inhibitors of Vif-A3G interactions: Cherry picks counterscreen). Details: HeLa A3G-eYFP + Vif (tagged APOBEC3G with the HIV-1 protein that degrades it), eYFP fluorescence, 24 h.
How it was run: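 Readout is eYFP fluorescence (488 nm excitation, 500-530 nm emission) measured on Acumen Explorer after 24 h compound exposure, several concentrations, at 37 deg C. Cells: HeLa stably co-expressing Vif and C-terminally eYFP-tagged A3G; MG132 positive control.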
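Also: hits raise yellow fluorescence by blocking Vif-driven A3G-eYFP degradation; nearly all actives have a fitted effect of over 70% in size.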
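For max response in this document: max response given as percent of control signal.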
Potency is read from the fitted curve at half-maximal effect.

DNA dC->dU-editing enzyme APOBEC-3G (Homo sapiens), sequence (Q9HC16 whole entry, looked up): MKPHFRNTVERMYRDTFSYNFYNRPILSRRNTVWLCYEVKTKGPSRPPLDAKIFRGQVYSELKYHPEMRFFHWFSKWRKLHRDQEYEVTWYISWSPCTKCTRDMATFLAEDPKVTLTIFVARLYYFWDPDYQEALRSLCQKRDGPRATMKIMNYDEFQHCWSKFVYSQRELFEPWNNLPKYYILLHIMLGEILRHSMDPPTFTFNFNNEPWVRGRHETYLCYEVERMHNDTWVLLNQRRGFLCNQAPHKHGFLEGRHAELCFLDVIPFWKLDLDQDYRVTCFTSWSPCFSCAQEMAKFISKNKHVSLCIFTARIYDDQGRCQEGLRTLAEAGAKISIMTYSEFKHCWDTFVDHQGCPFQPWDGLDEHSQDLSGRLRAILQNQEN

Compound	Potency	max response [%]
O=C1c2cccc3c(N4CCCCC4)ccc(c23)C(=O)N1c1cccc(O)c1	2.59 µM (active)	
Cc1ccc(NC(=S)N/N=C2\CCCCC2C)cc1 (stereo not drawn)		-4.1
CCOc1ccccc1NC(=O)Cn1nnc(C(=O)NCc2cccs2)c1N	0.651 µM (active)	
CC1(C(=O)NCc2ccc(F)c(F)c2)Cc2c(-c3cccc(C(N)=O)c3)ccnc2O1 (stereo not drawn)	17.7 µM (active)	
COc1cc(C2c3cc4c(cc3C(OC3OC5COC(c6cccs6)OC5C(O)C3O)C3COC(=O)C23)OCO4)cc(OC)c1O (stereo not drawn)		-84.8
Cc1cccc(C)c1NC(=S)NC(C)CCc1ccccc1 (stereo not drawn)		-1.19
CCCCCCc1cc2cc(-c3nnc(-c4ccccc4)o3)c(=O)oc2cc1O	1.98 µM (active)	
COc1ccccc1C1=NOC(COc2ccc3c(C)cc(=O)oc3c2)C1 (stereo not drawn)	0.559 µM (active)	
COc1cc(C2Nc3ccc4ncccc4c3C3=C2C(=O)CCC3)ccc1O (stereo not drawn)	14 µM (active)	
CCOC(=S)SCC(=O)N1CCc2cc(OC)ccc2C1C1C(=O)CCCC1=O (stereo not drawn)	14 µM (active)	
C(=C\c1c[nH]c2ccccc12)/c1nccc2ccccc12	10.3 µM (active)	
CC(=O)c1cc2c(cc1NS(=O)(=O)c1ccc(C)cc1)OCCO2	12.5 µM (active)	
COC(=O)c1ccc(Oc2cc(C)nc(SC)n2)cc1	8.86 µM (active)	
COc1ccccc1-c1nnc2sc(-c3cc4ccccc4o3)nn12	1.98 µM (active)	
CCS(=O)(=O)Nc1cccc(C2=NN(C(=O)c3ccco3)C(c3ccco3)C2)c1 (stereo not drawn)	14 µM (active)	
O=C(C[n+]1cccc2cc(Cl)ccc21)c1ccc2ccccc2c1	23.1 µM (active)	
CC(=O)c1c(C)oc2c1cc(NS(=O)(=O)c1ccc(Br)cc1)c1ccccc12	1.64 µM (active)	
Cc1ccc2c(Cl)c(C)c(N3CCCC3)nc2n1		-28.8
COc1ccccc1N1N=C(c2ccc([N+](=O)[O-])cc2)CC1c1ccccc1 (stereo not drawn)	1.25 µM (active)	
CCOc1cc(C(=O)NN=C2CCCC2)cc(OCC)c1OCC		-1.27
Cc1c2ccccc2nc2c(F)c(NC(C)C)c(F)c(F)c12	8.2 µM (active)	
CCC(C)Sc1cccc(-c2nc3cc(C)ccn3c2NC2CCCCC2)c1 (stereo not drawn)		18.8
COc1ccc2c(c1)c1nc3ccccc3nc1n2Cc1ccc(OC)c(OC)c1	25.9 µM (active)	
Cc1ccc(C(=O)CSc2nc(-c3ccccc3)ccc2C#N)cc1	10.3 µM (active)	

Compound	Potency	max response [%]
Cc1cccc(C(=O)Nc2nnc(C3=COCCO3)o2)c1		-1.82
CCN1CCc2c(sc(NC(=O)c3ccc(S(=O)(=O)N(CC)c4ccccc4)cc3)c2C(N)=O)C1	5.59 µM (active)	
CCCCCCN1C[C@H](O)[C@@H](n2cc(COC(=O)c3ccccc3)nn2)C[C@@H]1c1ccc(C)cc1		4.43
COc1ccc(S(=O)(=O)Nc2cccc(-c3ccc4nncn4n3)c2)cc1F	4.44 µM (active)	
Cc1ccc(S(=O)(=O)N2CCN(C(=O)CSC(=S)N3CCCC3)CC2)c(C)c1		-17.2
CCOC(=O)c1ccc(NC(=S)NC(=O)C2CCCC2)cc1		-2.63
Cc1ccc(-c2cc(NC=O)c3ncc(-c4cccc(C(=O)N(C)C)c4)n3c2)cc1	8.86 µM (active)	
N#Cc1c(Nc2ccccc2)[n+]([O-])c2ccc(Cl)cc2[n+]1[O-]		26.1
COc1cccc(C(=O)Nc2ccc(N3CCCC3)cc2)c1	5.59 µM (active)	
O=C(N/N=C/c1cccc2ccccc12)c1n[nH]c2c1CCCC2	3.53 µM (active)	
CN(C)/C=N/C1=C(C#N)C(c2cccs2)c2ccc3ccccc3c2O1 (stereo not drawn)	2.8 µM (active)	
CCOc1cc(N(CC)CC)ccc1/C=C(/C#N)c1nc2ccccc2[nH]1		57.6
N#C/C(=C/c1ccc(N2CCOCC2)o1)c1ccc(Cl)cc1	2.31 µM (active)	
Cc1ccc(C)c(NC(=O)Cn2cc(S(=O)(=O)Cc3cccc(Cl)c3)c3ccccc32)c1	18.4 µM (active)	
O=C(N=c1ccn(-c2nc3ccccc3nc2NS(=O)(=O)c2ccccc2)cc1)c1cccs1		0.295
COc1cc2c(cc1OC)C1=CC(=O)C(=O)N1C(C)(C)C2	14 µM (active)	
Cc1cc(N2CCN(C)CC2)ccc1NC(=O)c1c2c(nc3ccccc13)CCN(Cc1ccccc1)C2		4.5
N#Cc1c(-c2ccccc2)c(-c2ccccc2)nn(CC(=O)NNC(=O)Nc2ccccc2)c1=O	1.98 µM (active)	
CN1/C(=C/C=C(/C#N)C(N)=O)C(C)(C)c2ccccc21	9.94 µM (active)	
Cc1c(C(=O)C(=O)N2CCCc3ccccc32)c2ccccc2n1C	11.2 µM (active)	
Cc1nc2c3cc(F)ccc3n(Cc3ccccc3)c2s1	7.04 µM (active)	
COc1cc(OC)cc(C(=O)N2CC(=O)Nc3ccccc32)c1	3.53 µM (active)	
COc1ccc(-c2n[nH]c(C)c2-c2ccc(OC)c(OC)c2)c(O)c1	17.7 µM (active)	
Cc1cc(N/N=C/c2ccc(O)cc2O)nc(-n2nc(C)cc2C)n1		2.12

Compound	Potency	max response [%]
COc1cccc(C2CC(c3ccccc3)=NN2S(=O)(=O)c2ccc(C)cc2)c1OC (stereo not drawn)	18.4 µM (active)	
C=CCN1C=CC(=CC=C(C#N)C#N)C=C1	12.5 µM (active)	
CC(=O)Nc1sc(/C(C#N)=C\c2cccc(Cl)c2)nc1-c1ccc(C)cc1	4.61 µM (active)	
Cc1ccc2nsnc2c1NC(=O)c1ccc(-c2cc(Cl)ccc2Cl)o1	14 µM (active)	
COC(=O)CCC(=O)NC(=S)Nc1sc(C)c(C)c1C(N)=O	0.886 µM (active)	
COc1ccc2nc(NC(=S)NC(=O)c3ccco3)sc2c1		-0.487
CN(C)c1ccc(/C=C/c2ccncc2)cc1	2.59 µM (active)	
CCC(=O)OCc1cnc(C)c2oc(=O)c(C(=O)Nc3ccccc3C(F)(F)F)cc12		-2.09
CCCCNc1c(-c2ccc(SC3CCCCC3)cc2)nc2cnccn12	2.23 µM (active)	
CN(C)c1ccc(/C=C/c2cnnc3ccccc23)cc1	20.6 µM (active)	
O=c1c(Cl)c2oc3ccccc3nc-2c2ccccc12	10.3 µM (active)	
COc1cccc(Cn2c(-c3nonc3NC(C)=O)nc3ccccc32)c1	11.6 µM (active)	
O=C(NNC1=Nc2cccc3cccc1c23)c1ccc(Br)cc1	23.1 µM (active)	
COc1cc(-c2noc(C)c2/C=C/c2ccc(OC(C)=O)cc2)cc(OC)c1OC	0.627 µM (active)	
CCn1c(SCC(=O)Nc2cccc(O)c2)nc2c1c(=O)n(C)c(=O)n2C		-1.18
COc1ccc(NC(=O)C2(C)Cc3c(-c4cccc(C(N)=O)c4)ccnc3O2)cc1 (stereo not drawn)	4.44 µM (active)	
N#Cc1c(-c2ccc(F)cc2)c(-c2ccc(F)cc2)nn(CCO)c1=O	7.04 µM (active)	
ClCC1NCC(c2ccccc2Cl)c2c1[nH]c1ccccc21 (stereo not drawn)		-28
CN(C)c1ccc(/C=C/c2ccnc3ccc(-c4ccccc4)cc23)cc1	5.8 µM (active)	
CS(=O)(=O)Nc1ccc(C2=NN(S(C)(=O)=O)C(c3ccc4c(c3)OCO4)C2)cc1 (stereo not drawn)	14 µM (active)	
Nc1ncnc2c1ncn2[C@@H]1O[C@H](CNCc2ccc(OCc3ccccc3)cc2)[C@@H](O)[C@H]1O	12.5 µM (active)	
C=C(C)CNC(=S)NNC(=O)c1ccco1		8.06
Oc1ccc(-c2nc(-c3ccc(O)c(O)c3)cs2)cc1	0.994 µM (active)	
COc1ccc(NC(=O)c2oc3ccc(S(=O)(=O)N4CCOCC4)cc3c2C)cc1		9.65

Compound	Potency	max response [%]
CCOc1cccc(-n2nnnc2-c2ccc(OC)cc2)c1	4.98 µM (active)	
Cc1ccc(NC(=O)/C=C/c2ccc([N+](=O)[O-])s2)c(C)c1	10.3 µM (active)	
CCS(=O)(=O)N1N=C(c2cccc(NS(C)(=O)=O)c2)CC1c1ccc(C)cc1 (stereo not drawn)	23.1 µM (active)	
Cc1c(N2C(=O)/C(=C/c3ccc(N(C)C)cc3)N(C)C2=S)c(=O)n(-c2ccccc2)n1C	20.6 µM (active)	
Cc1ccc(-c2cc(C(=O)N/N=C/c3c[nH]c4ccccc34)[nH]n2)cc1	4.98 µM (active)	
CC(=O)c1c(C)[nH]c(C(=O)Nc2ccc(Cl)cc2F)c1C		-22.8
CCOC(=O)c1ccc(NC(=O)CSc2nc(-c3cccs3)cc(C(F)(F)F)c2C#N)cc1	23.1 µM (active)	
COc1ccc(C)cc1NCc1cc(=O)oc2cc(-c3ccccc3)c(O)cc12		-4.57
CCS(=O)(=O)C1=NN2C(=N)/C(=C\c3ccc(SCc4ccco4)o3)C(=O)N=C2S1		2.81
CC(CC(=O)Nc1ccc2c(c1)c(=O)n(C)n2-c1ccccc1)c1ccccc1 (stereo not drawn)	3.96 µM (active)	
Cc1cccc(-n2c(N)c(-c3nc4ccccc4n3C)c3nc4ccccc4nc32)c1		-1.87
COc1ccccc1/C=N/NC(=O)c1cc2c(OC)c(OC)ccc2[nH]1	5.59 µM (active)	
Cc1ccccc1NCC(=O)N=Nc1c(O)[nH]c2ccc([N+](=O)[O-])cc12		-0.0304
C=CCNC(=S)N/N=C/c1ccc(C)cc1C		-13.8
COC(=O)CCS(=O)(=O)c1nc(-c2ccccc2)cc(C(F)(F)F)n1	12.5 µM (active)	
CCN(CC)c1ccc2cc(-c3nc4sc5c(c4c(=O)[nH]3)CCC(C(C)(C)C)C5)c(=O)oc2c1 (stereo not drawn)		48
CN(C)CCOc1ccc2c(c1)C(=O)C(=Cc1ncc([N+](=O)[O-])n1C)C2	8.86 µM (active)	
CCSC1=NSC2=NC(=O)/C(=C\c3coc4ccccc4c3=O)C(=N)N12	16.4 µM (active)	
CCN(CC)c1ccc(/C=C2\SC(N)=NC2=O)cc1	7.9 µM (active)	
Clc1ccc(/C=N/NC2=Nc3cccc4cccc2c34)cc1	20.6 µM (active)	
N#CCc1ccc(NC(=O)/C=C/c2ccc([N+](=O)[O-])o2)cc1	13 µM (active)	
